Laboratory results published in the supplement of paper PMC10849652.
Of roughly 8,800 targets only a part is listed; those with a hit were picked by preference. About 0.5% of all pairs of compound and target were hits.

Tests used:
Test in all cases: log2 fold change, soluble protein after heating vs DMSO (PISA); higher = thermal stabilisation; K562 lysate, 10 uM; active = over 0.2 and 3.5 SD of the protein, either way, in both replicates (recomputed)
ibrutinib = compound: C=CC(=O)N1CCC[C@@H](n2nc(-c3ccc(Oc4ccccc4)cc3)c3c(N)ncnc32)C1 [ibrutinib]
How it was run: (§1)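 K562 pellets were dounce-homogenised in PBS pH 7.4 with 1 mM MgCl2, and the crude extract at 1 mg/mL protein was treated with 10 μM compound for 30 min. Aliquots were heated for 3 min across 48°C-58°C, pooled, and brought to 0.5% NP-40 at 4°C; soluble protein was the supernatant after 21,000xg for 90 min. Soluble protein was quantified by TMTpro 16plex LC-MS/MS with channel sums equalised, and reported as log2 fold change in thermal stability against DMSO controls, with values from duplicates.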

[1] = compound: CC(=O)c1cnc2ccc(-c3cc(Cl)c(O)c(Cl)c3)nc2c1N[C@H]1CC[C@H](CN(C)C)CC1
How it was run: as §1

ralimetinib = compound: CC(C)(C)Cn1c(N)nc2ccc(-c3[nH]c(C(C)(C)C)nc3-c3ccc(F)cc3)nc21 [ralimetinib]
How it was run: as §1

[2] = compound: CC(C)(O)CC(=O)NCCn1ccc2ncnc(Nc3ccc(Oc4cccc(C(F)(F)F)c4)c(Cl)c3)c21
How it was run: as §1

[3] = compound: CC(C)C1=C2N=C(C=C(N2N=C1)NCC3=CC=CC=C3)NCCCCCCN
How it was run: as §1

[4] = compound: CC1=C(C(CC(=O)N1)C2=CC=C(C=C2)C(F)(F)F)C(=O)NC3=C(C=C4C(=C3)C=NN4)F
How it was run: as §1

[5] = compound: CC1=C(C2=C(C=C1)C(=O)C3=CC=CC=C3N2CCCN)C
How it was run: as §1

[6] = compound: CC1=C(C=C(C=C1)NC(=O)C2=CC(=CC=C2)C(C)(C)C#N)NC3=CC4=C(C=C3)N=CN(C4=O)C
How it was run: as §1

[7] = compound: CC1=C(C=C(C=C1)NC(=O)C2=CC(=CC=C2)N(C)C)NC(=O)C3=CC=C(C=C3)O
How it was run: as §1

[8] = compound: CC1=CC=C(C=C1)SC2=C3C=C(SC3=CN=C2)C(=O)N
How it was run: as §1

vemurafenib = compound: CCCS(=O)(=O)Nc1ccc(F)c(C(=O)c2c[nH]c3ncc(-c4ccc(Cl)cc4)cc23)c1F [vemurafenib]
How it was run: as §1

[9] = compound: CCCS(=O)(=O)Nc1ccc(F)c(C(=O)c2c[nH]c3ncc(Cl)cc23)c1F
How it was run: as §1

barasertib = compound: CCN(CCCOc1ccc2c(Nc3cc(CC(=O)Nc4cccc(F)c4)[nH]n3)ncnc2c1)CCOP(=O)(O)O [barasertib]
How it was run: as §1

[10] = compound: CC[C@@H]1C(=O)N(C)c2cnc(Nc3ccc(C(=O)NC4CCN(C)CC4)cc3OC)nc2N1C1CCCC1
How it was run: as §1

volasertib = compound: CC[C@@H]1C(=O)N(C)c2cnc(Nc3ccc(C(=O)N[C@H]4CC[C@H](N5CCN(CC6CC6)CC5)CC4)cc3OC)nc2N1C(C)C [volasertib]
How it was run: as §1

[11] = compound: CCn1c(C(=O)N(C2CC2)C2CC2)cc2c3c(ncn3C)c(Nc3cc(C)n(C)n3)nc21
How it was run: as §1

[12] = compound: CCn1cc(-c2ccnc3[nH]c(-c4cccc(CN(C)C)c4)cc23)c(-c2ccc(NC(=O)N(C)C)cc2)n1
How it was run: as §1

[13] = compound: CN1CCC(CNc2ccc3ncc(-c4cccc(OC(F)(F)F)c4)n3n2)CC1
How it was run: as §1

saracatinib = compound: CN1CCN(CCOc2cc(OC3CCOCC3)c3c(Nc4c(Cl)ccc5c4OCO5)ncnc3c2)CC1 [saracatinib]
How it was run: as §1

sotrastaurin = compound: CN1CCN(c2nc(C3=C(c4c[nH]c5ccccc45)C(=O)NC3=O)c3ccccc3n2)CC1 [sotrastaurin]
How it was run: as §1

Measured: log2 fold change

PLXNB2 (UniProt O15031)
Chain of UniProt O15031 (O15031 whole entry, looked up): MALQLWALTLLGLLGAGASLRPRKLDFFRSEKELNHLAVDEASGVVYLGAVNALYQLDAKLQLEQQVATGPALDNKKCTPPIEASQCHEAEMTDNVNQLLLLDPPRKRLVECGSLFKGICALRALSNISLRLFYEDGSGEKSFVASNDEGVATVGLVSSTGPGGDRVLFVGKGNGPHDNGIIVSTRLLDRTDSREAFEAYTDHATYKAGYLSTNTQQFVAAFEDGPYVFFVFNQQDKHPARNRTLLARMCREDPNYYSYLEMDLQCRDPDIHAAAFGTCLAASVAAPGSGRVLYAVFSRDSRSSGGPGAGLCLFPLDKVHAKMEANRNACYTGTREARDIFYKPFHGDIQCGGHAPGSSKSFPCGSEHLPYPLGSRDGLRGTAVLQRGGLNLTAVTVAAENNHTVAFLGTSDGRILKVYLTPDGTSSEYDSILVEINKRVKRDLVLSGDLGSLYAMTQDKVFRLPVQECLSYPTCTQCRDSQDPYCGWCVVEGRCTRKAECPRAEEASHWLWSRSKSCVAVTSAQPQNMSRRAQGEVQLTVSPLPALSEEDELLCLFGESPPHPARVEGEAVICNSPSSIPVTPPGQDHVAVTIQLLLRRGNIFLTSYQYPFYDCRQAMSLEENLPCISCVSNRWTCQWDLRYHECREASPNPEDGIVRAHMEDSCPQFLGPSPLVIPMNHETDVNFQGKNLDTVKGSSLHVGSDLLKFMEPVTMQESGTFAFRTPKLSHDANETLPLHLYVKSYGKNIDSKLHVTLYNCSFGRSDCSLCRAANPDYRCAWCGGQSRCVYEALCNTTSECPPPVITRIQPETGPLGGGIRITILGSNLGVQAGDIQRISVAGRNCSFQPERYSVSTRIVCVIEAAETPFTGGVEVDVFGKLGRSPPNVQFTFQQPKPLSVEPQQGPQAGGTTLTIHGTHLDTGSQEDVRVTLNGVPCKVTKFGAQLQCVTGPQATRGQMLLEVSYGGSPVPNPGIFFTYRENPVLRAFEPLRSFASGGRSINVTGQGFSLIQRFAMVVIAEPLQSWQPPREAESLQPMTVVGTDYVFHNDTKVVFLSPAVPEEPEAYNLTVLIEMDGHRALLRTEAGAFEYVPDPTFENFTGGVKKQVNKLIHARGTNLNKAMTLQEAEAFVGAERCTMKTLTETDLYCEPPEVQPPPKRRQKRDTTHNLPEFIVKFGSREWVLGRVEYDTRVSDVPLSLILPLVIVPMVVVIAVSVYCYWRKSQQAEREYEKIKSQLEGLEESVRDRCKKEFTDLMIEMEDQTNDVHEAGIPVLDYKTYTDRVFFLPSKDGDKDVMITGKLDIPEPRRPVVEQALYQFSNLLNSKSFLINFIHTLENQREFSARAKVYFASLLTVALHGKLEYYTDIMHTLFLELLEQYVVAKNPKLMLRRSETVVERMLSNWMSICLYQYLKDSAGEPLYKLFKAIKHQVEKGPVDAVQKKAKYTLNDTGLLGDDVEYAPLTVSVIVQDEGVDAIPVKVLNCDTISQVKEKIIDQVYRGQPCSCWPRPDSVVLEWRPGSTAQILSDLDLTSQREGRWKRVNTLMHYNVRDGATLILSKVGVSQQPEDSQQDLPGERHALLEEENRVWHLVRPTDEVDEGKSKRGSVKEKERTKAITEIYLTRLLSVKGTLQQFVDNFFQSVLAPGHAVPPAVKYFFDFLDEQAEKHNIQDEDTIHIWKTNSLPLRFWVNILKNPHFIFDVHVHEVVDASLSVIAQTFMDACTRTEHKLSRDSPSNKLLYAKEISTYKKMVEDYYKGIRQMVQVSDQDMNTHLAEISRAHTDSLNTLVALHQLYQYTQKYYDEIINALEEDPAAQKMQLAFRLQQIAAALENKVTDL
inactive: ibrutinib 0.019 | [1] 0.016 | ralimetinib 0.035 | [2] -0.026 | [3] -0.03 | [4] 0.033 | [5] 0.006 | [6] -0.02 | [7] -0.003 | [8] -0.016 | vemurafenib 0.011 | [9] -0.007 | barasertib 0.008 | [10] 0.051 | volasertib -0.021 | [11] -0.003 | [12] -0.043 | [13] -0.019 | saracatinib 0.005 | sotrastaurin 0.024

PTGS1 isoform 6 (UniProt P23219)
active: [12] -0.279
inactive: ibrutinib 0.109 | [1] 0.022 | ralimetinib -0.001 | [2] -0.075 | [3] -0.043 | [4] 0.023 | [5] -0.039 | [6] 0.023 | [7] -0.011 | [8] -0.026 | vemurafenib 0.058 | [9] 0.076 | barasertib 0.039 | [10] 0.005 | volasertib -0.022 | [11] -0.012 | [13] 0.134 | saracatinib -0.033 | sotrastaurin 0.065

PYURF (UniProt Q96I23)
Chain of UniProt Q96I23 (Q96I23 whole entry, looked up): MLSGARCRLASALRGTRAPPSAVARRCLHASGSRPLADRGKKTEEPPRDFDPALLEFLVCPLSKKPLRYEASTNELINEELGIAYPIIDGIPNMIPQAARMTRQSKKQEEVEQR
inactive: ibrutinib 0.189 | [1] -0.026 | ralimetinib -0.005 | [2] 0.079 | [3] 0.016 | [4] 0.058 | [5] -0.05 | [6] 0.084 | [7] 0.012 | [8] -0.026 | vemurafenib -0.048 | [9] -0.003 | barasertib -0.049 | [10] 0.103 | volasertib 0.059 | [11] 0.042 | [12] -0.03 | [13] -0.002 | saracatinib -0.013 | sotrastaurin -0.034

PREP (UniProt P48147)
Chain of UniProt P48147 (P48147 whole entry, looked up): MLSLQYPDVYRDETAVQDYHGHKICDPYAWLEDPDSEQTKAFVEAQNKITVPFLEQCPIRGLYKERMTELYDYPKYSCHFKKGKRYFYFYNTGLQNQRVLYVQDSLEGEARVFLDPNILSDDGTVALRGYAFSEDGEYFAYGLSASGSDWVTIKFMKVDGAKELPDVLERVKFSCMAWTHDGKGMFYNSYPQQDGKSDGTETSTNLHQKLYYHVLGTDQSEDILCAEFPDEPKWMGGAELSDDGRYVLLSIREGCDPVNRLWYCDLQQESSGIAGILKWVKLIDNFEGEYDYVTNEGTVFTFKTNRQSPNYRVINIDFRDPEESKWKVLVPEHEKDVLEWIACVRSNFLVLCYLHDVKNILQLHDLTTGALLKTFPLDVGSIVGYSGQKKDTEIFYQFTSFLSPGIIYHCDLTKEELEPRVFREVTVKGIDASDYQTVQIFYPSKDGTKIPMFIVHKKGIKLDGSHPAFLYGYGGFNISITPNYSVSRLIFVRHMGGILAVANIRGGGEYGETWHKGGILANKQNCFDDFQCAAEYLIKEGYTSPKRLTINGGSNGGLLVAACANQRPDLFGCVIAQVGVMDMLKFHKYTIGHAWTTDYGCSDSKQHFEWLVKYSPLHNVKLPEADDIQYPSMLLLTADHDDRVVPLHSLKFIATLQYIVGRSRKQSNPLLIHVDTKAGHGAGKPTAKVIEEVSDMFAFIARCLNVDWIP
inactive: ibrutinib 0.019 | [1] 0 | ralimetinib 0.015 | [2] 0.004 | [3] -0.008 | [4] 0.011 | [5] -0.009 | [6] -0.006 | [7] 0.006 | [8] 0.011 | vemurafenib 0.028 | [9] 0.011 | barasertib -0.003 | [10] -0.025 | volasertib -0.025 | [11] 0.023 | [12] 0.008 | [13] -0.013 | saracatinib 0.005 | sotrastaurin 0.001

PHKB isoform 3 (UniProt Q93100)
Chain of UniProt Q93100 (Q93100 whole entry, looked up): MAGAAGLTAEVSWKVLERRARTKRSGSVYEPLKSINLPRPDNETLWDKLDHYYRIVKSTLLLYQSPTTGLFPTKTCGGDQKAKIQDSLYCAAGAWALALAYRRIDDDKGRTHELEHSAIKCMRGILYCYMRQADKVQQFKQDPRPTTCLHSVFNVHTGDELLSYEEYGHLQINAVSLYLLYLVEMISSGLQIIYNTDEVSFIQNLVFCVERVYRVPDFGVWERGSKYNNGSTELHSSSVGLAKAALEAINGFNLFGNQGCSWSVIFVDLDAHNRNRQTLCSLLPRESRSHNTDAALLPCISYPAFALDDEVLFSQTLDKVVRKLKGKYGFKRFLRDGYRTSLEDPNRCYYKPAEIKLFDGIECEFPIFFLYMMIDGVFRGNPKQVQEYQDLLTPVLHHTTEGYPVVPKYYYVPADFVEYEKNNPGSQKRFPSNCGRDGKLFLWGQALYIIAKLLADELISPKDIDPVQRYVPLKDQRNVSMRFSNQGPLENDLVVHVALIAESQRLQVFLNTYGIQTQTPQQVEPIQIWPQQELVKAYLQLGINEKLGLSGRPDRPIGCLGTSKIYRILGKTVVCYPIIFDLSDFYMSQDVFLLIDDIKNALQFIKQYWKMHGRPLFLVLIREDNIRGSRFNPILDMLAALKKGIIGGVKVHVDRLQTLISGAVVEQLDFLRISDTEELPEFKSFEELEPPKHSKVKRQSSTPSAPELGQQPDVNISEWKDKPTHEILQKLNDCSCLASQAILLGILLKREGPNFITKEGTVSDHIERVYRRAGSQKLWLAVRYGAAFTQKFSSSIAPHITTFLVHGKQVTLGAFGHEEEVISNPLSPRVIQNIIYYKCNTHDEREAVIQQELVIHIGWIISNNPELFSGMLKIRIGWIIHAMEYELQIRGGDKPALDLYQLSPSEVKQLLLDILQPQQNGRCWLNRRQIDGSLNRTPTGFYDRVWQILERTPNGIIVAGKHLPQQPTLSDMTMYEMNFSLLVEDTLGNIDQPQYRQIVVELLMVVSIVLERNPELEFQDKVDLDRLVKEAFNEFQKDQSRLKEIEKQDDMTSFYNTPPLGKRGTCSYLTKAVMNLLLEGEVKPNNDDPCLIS
inactive: ibrutinib -0.004 | [1] 0.071 | ralimetinib 0.008 | [2] -0.052 | [3] -0.003 | [4] 0.008 | [5] -0.069 | [6] -0.019 | [7] 0.022 | [8] -0.049 | vemurafenib -0.043 | [9] -0.007 | barasertib 0.04 | [10] 0.022 | volasertib -0.034 | [11] 0.009 | [12] -0.146 | [13] 0.138 | saracatinib 0.019 | sotrastaurin -0.014

PDPK1 (UniProt O15530)
inactive: ibrutinib 0.026 | [1] 0.236 | ralimetinib 0.067 | [2] -0.075 | [3] 0.021 | [4] 0.163 | [5] -0.034 | [6] -0.056 | [7] -0.006 | [8] -0.021 | vemurafenib -0.03 | [9] -0.002 | barasertib -0.027 | [10] -0.06 | volasertib -0.047 | [11] 0.012 | [12] 0.041 | [13] -0.017 | saracatinib -0.025 | sotrastaurin 0.133

POLR2M (UniProt P0CAP2)
inactive: ibrutinib -0.011 | [1] 0.014 | ralimetinib -0.018 | [2] -0.042 | [3] -0.001 | [4] -0.014 | [5] -0.046 | [6] -0.055 | [7] -0.008 | [8] 0.007 | vemurafenib 0.014 | [9] 0.02 | barasertib 0.021 | [10] -0.108 | volasertib -0.024 | [11] 0.008 | [12] -0.055 | [13] 0.067 | saracatinib -0.007 | sotrastaurin 0.041

PTPN7 isoform 3 (UniProt P35236)
inactive: ibrutinib 0.018 | [1] 0.027 | ralimetinib 0.066 | [2] -0.021 | [3] -0.044 | [4] -0.023 | [5] -0.053 | [6] -0.07 | [7] 0.005 | [8] 0.032 | vemurafenib 0.016 | [9] 0.06 | barasertib 0.026 | [10] -0.025 | volasertib -0.06 | [11] 0.063 | [12] -0.076 | [13] 0.124 | saracatinib 0.005 | sotrastaurin 0.015

PRPF38A (UniProt Q8NAV1)
inactive: ibrutinib 0 | [1] -0.001 | ralimetinib 0.01 | [2] -0.011 | [3] 0.054 | [4] 0.027 | [5] -0.128 | [6] 0.094 | [7] -0.075 | [8] 0.018 | vemurafenib -0.021 | [9] -0.011 | barasertib -0.037 | [10] -0.029 | volasertib -0.031 | [11] -0.055 | [13] 0.046 | saracatinib 0.004 | sotrastaurin 0.191
active: [12] -0.465

PHKA2 (UniProt P46019)
inactive: ibrutinib -0.032 | [1] 0.095 | ralimetinib -0.022 | [2] -0.097 | [3] -0.016 | [4] -0.03 | [5] -0.076 | [6] 0.007 | [7] 0.013 | [8] -0.015 | vemurafenib -0.065 | [9] 0.053 | barasertib 0.072 | [10] 0.059 | volasertib 0.021 | [11] 0.024 | [12] 0.009 | [13] -0.084 | saracatinib 0.002 | sotrastaurin -0.058

PPP4R2 (UniProt Q9NY27)
inactive: ibrutinib -0.012 | [1] -0.007 | ralimetinib -0.015 | [2] -0.058 | [3] 0.003 | [4] 0 | [5] 0 | [6] -0.007 | [7] 0.003 | [8] -0.019 | vemurafenib -0.033 | [9] 0.026 | barasertib -0.041 | [10] 0.057 | volasertib -0.014 | [11] -0.042 | [12] 0.21 | [13] 0.028 | saracatinib -0.007 | sotrastaurin 0.006

PTP4A1 (UniProt Q93096)
inactive: ibrutinib 0.011 | [1] 0.027 | ralimetinib 0.015 | [2] -0.071 | [3] -0.031 | [4] -0.113 | [5] -0.007 | [6] -0.012 | [7] -0.048 | [8] 0 | vemurafenib -0.006 | [9] -0.029 | barasertib -0.041 | [10] 0.017 | volasertib 0.036 | [11] 0.019 | [12] 0.177 | [13] -0.05 | saracatinib 0.001 | sotrastaurin 0

PLA2G4B isoform 6 (UniProt P0C869)
inactive: ibrutinib -0.029 | [1] -0.046 | ralimetinib -0.17 | [2] -0.15 | [3] 0 | [4] -0.047 | [5] -0.149 | [6] 0.34 | [7] -0.005 | [8] -0.052 | vemurafenib 0.05 | [9] 0.069 | barasertib 0.002 | [10] 0.144 | volasertib 0.018 | [11] -0.191 | [12] 0.034 | [13] -0.014 | saracatinib 0.101 | sotrastaurin -0.168

PIK3CB (UniProt P42338)
inactive: ibrutinib -0.009 | [1] 0.388 | ralimetinib -0.011 | [2] -0.005 | [3] -0.076 | [4] -0.003 | [5] 0.035 | [6] -0.012 | [7] 0.056 | [8] 0.018 | vemurafenib -0.079 | [9] 0.001 | barasertib 0.011 | [10] 0.314 | volasertib -0.025 | [11] -0.07 | [12] -0.02 | [13] 0.427 | saracatinib -0.03 | sotrastaurin 0.158

PKN1 isoform 2 (UniProt Q16512)
Chain of UniProt Q16512 (Q16512 whole entry, looked up): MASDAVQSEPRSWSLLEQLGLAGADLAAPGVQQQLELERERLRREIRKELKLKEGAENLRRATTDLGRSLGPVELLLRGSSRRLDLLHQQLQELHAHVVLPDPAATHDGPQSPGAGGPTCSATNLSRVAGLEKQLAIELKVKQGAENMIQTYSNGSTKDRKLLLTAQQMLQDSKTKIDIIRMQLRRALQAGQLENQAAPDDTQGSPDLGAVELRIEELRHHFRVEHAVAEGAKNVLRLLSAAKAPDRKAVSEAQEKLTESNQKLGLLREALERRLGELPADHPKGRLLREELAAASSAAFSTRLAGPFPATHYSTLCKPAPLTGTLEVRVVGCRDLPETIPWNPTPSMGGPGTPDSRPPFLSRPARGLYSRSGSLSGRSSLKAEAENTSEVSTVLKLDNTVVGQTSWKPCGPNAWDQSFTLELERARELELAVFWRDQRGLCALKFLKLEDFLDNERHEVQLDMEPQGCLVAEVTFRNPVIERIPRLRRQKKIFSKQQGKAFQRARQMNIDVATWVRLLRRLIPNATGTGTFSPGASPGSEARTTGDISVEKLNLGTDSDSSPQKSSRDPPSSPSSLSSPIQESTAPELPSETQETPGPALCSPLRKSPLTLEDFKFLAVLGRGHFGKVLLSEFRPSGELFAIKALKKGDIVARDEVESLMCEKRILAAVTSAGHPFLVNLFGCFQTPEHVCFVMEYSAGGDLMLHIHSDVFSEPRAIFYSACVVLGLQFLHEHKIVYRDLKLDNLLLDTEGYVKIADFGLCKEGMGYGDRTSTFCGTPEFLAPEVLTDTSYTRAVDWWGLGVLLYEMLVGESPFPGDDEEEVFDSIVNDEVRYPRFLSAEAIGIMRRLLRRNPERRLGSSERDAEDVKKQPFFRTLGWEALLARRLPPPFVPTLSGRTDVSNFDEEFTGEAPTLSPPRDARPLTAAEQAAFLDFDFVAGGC
active: [13] -0.483
inactive: ibrutinib 0.011 | [1] -0.107 | ralimetinib -0.001 | [2] 0.008 | [3] 0.006 | [4] 0.091 | [5] 0.021 | [6] 0.048 | [7] 0.035 | [8] 0.05 | vemurafenib 0.013 | [9] 0.049 | barasertib -0.006 | [10] 0.013 | volasertib -0.009 | [11] 0.024 | [12] -0.055 | saracatinib 0.002 | sotrastaurin -0.143

QKI (UniProt Q96PU8)
Chain of UniProt Q96PU8 (Q96PU8 whole entry, looked up): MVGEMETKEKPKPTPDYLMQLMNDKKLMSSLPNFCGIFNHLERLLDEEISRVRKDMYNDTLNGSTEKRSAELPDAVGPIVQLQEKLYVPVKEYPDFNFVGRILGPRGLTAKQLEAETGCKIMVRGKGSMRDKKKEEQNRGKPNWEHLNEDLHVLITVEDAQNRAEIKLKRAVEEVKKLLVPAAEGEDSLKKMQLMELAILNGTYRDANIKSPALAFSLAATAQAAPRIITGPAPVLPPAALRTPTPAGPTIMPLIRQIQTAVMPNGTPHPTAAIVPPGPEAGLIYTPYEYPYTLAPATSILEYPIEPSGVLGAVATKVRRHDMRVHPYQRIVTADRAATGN
inactive: ibrutinib -0.022 | [1] -0.012 | ralimetinib -0.023 | [2] -0.027 | [3] 0.029 | [4] 0.065 | [5] 0.069 | [6] -0.094 | [7] 0.009 | [8] -0.023 | vemurafenib -0.006 | [9] 0.024 | barasertib -0.027 | [10] 0.087 | volasertib -0.021 | [11] 0.001 | [12] -0.196 | [13] 0.107 | saracatinib 0.047 | sotrastaurin 0
